# Data as given in PubChem BioAssay (NCATS).
# Records with an inconclusive call do not appear. A number with no mark means an inactive call. Active and inactive are the calls of the source. The call rests on the fitted dose curve; in most records, active means well fitted curve in the direction sought with a large enough effect; inconclusive means small, poorly fitted or top-dose-only effect, or another doubt; inactive means no such curve, though single readings can be large; an effect the other way counts as inactive or inconclusive.
# Assays:
# PA-1 = test: Primary qHTS to identify gynecologic anti-cancer compounds using libraries of approved drugs and bioactive compounds (AID 1345084); conditions: Gynecologic cancer cell panel viability, ATPlite luminescence, 48 h; series mostly up to 57.5 µM; further: nearly all actives have a fitted effect of over 55% in size
# Method in brief: (§1)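 Five-point cytotoxicity, 48 h drug exposure at 37 C, 5% CO2, on cells seeded 16 h beforehand. ATP content read by ATPlite luminescence.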
# SKOV3 = test: as above; conditions: Gynecologic cancer cell panel viability, ATPlite luminescence, 48 h; series mostly up to 57.5 µM
# Method in brief: as §1
# Tov-21-G = test: as above; conditions: Gynecologic cancer cell panel viability, ATPlite luminescence, 48 h; series mostly up to 57.5 µM
# Method in brief: as §1
# Tov112D = test: as above; conditions: Gynecologic cancer cell panel viability, ATPlite luminescence, 48 h; series mostly up to 57.5 µM
# Method in brief: as §1
# [1] = qHTS assay to identify inhibitors of the type 1 interferon - major histocompatibility complex class I in skeletal muscle: Counter screen cell viability and HiBit confirmation (AID 1347412); conditions: iHSKM muscle cells + IFN-b, HiBiT or CellTiter-Glo, 24 h; for Potency: HiBiT; for activity change, negative = inhibition: Viability, at 45.9 µM (top of the series); on all read-outs here: nearly all actives have a fitted effect of over 60% in size
# Method in brief: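 HLA-B*08:01–HiBiT knock-in immortalized human myoblasts (C25cl48) stimulated with 4.0 ng/ml human IFN-beta and dosed with compound in a 12-point 1:3 titration (top final 46 uM). After 24 hrs at 37 C, HiBiT lytic luminescence or CellTiter Glo ATP read out.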
# On the % scale 0 is the no-effect control and ±100 the full control effect; potency means the concentration at half of the fitted maximal effect.
compound,measurement,setting,value
COc1ccc(-c2cnc(-c3cccc4c3-c3ccccc3C4=O)o2)cc1,Potency,PA-1,355 nM (active)
same,Potency,SKOV3,158 nM (active)
same,Potency,Tov-21-G,141 nM (active)
same,Potency,Tov112D,178 nM (active)
Cc1cnc(NC(=O)Nc2cc(Br)c(C)cc2OCC2CNCCO2)cn1 (centres undefined),Potency,PA-1,inactive
same,Potency,SKOV3,10000 nM (active)
same,Potency,Tov112D,inactive
CNCc1ccc(-c2cc(-c3nc(-c4ccc(S(=O)(=O)C(C)C)cc4)cnc3N)on2)cc1,Potency,PA-1,11200 nM (active)
same,Potency,SKOV3,3160 nM (active)
same,Potency,Tov-21-G,1580 nM (active)
Cc1cc(Nc2ncc3cc(-c4c(Cl)cccc4Cl)c(=O)n(C)c3n2)ccc1F,Potency,PA-1,3980 nM (active)
same,Potency,SKOV3,3550 nM (active)
same,Potency,Tov-21-G,3980 nM (active)
same,Potency,Tov112D,3550 nM (active)
O=[N+]([O-])c1cccc2[nH]c(CNc3nc(N4CCOCC4)nc4c3ncn4-c3ccsc3)nc12,Potency,PA-1,891 nM (active)
same,Potency,SKOV3,794 nM (active)
same,Potency,Tov112D,447 nM (active)
CO[C@H]1/C=C/C=C/C=C/C[C@H](OC(=O)[C@@H](C)NC(=O)C2CCCCC2)[C@H](C)[C@@H](O)/C(C)=C/CCc2cc(O)cc(c2)NC(=O)C1,Potency,PA-1,355 nM (active)
same,Potency,SKOV3,3160 nM (active)
same,Potency,Tov-21-G,2820 nM (active)
CN[C@H](CC(C)C)C(=O)N[C@H]1C(=O)N[C@@H](CC(N)=O)C(=O)N[C@H]2C(=O)N[C@H]3C(=O)N[C@H](C(=O)N[C@H](C(=O)O)c4cc(O)cc(O)c4-c4cc3ccc4O)[C@H](O[C@H]3C[C@](C)(N)[C@@H](O)[C@H](C)O3)c3ccc(c(Cl)c3)Oc3cc2cc(c3O[C@@H]2O[C@H](CO)[C@@H](O)[C@H](O)[C@H]2O[C@H]2C[C@](C)(NCc3ccc(-c4ccc(Cl)cc4)cc3)[C@@H](O)[C@H](C)O2)Oc2ccc(cc2Cl)[C@H]1O,Potency,PA-1,inactive
same,Potency,SKOV3,inactive
same,Potency,Tov-21-G,inactive
same,Potency,Tov112D,inactive
Cc1ccc(S(=O)(=O)c2ccc([N+](=O)[O-])o2)cc1,Potency,PA-1,14100 nM (active)
same,Potency,SKOV3,25100 nM (active)
same,Potency,Tov-21-G,7940 nM (active)
O=C(O)c1ccccc1NCCc1ccccc1,Potency,PA-1,inactive
same,Potency,SKOV3,inactive
same,Potency,Tov-21-G,inactive
same,Potency,Tov112D,inactive
CNC(=O)c1ccccc1Nc1nc(Nc2ccc(N3CCNCC3)cc2)ncc1Cl,Potency,PA-1,316 nM (active)
same,Potency,Tov-21-G,355 nM (active)
COc1cc2c(cc1OC)[C@@H]1[C@H](O)[C@@H](OC)C=C3CCN(C2)[C@H]31,Potency,SKOV3,inactive
Cc1cc(Nc2cc(N3CCN(C)CC3)nc(/C=C/c3ccccc3)n2)n[nH]1,Potency,PA-1,2510 nM (active)
same,Potency,[1],11100 nM (active)
COc1cc(NC(=O)Nc2cccc(CNC(=O)O[C@H]3CCOC3)c2)ccc1-c1cnco1,Potency,PA-1,1410 nM (active)
same,Potency,Tov-21-G,8910 nM (active)
same,Potency,Tov112D,inactive
COc1cccc(-c2cc(NCc3ccc4c(c3)OCO4)nc(N)n2)c1,Potency,PA-1,1000 nM (active)
same,Potency,Tov-21-G,1000 nM (active)
same,Potency,Tov112D,447 nM (active)
CC(C)c1c2cc(-c3ccnc(NC4CCC(NC5CCOCC5)CC4)n3)ccc2nn1C (centres undefined),Potency,PA-1,355 nM (active)
same,Potency,Tov112D,398 nM (active)
same,Potency,[1],249 nM (active)
same,"activity change, negative = inhibition",[1],-6.54%
COc1ccc2[nH]c3c(-c4cccc5ccccc45)nccc3c2c1,Potency,PA-1,891 nM (active)
same,Potency,Tov112D,1410 nM (active)
COc1cc(OC)c(/C=C/S(=O)(=O)Cc2ccc(OC)c(NCC(=O)O)c2)c(OC)c1,Potency,PA-1,224 nM (active)
same,Potency,Tov112D,316 nM (active)
c1cc(Nc2cc(C3CC3)[nH]n2)nc(Nc2ccc3nc[nH]c3c2)n1,Potency,PA-1,3980 nM (active)
same,Potency,Tov112D,1120 nM (active)
same,Potency,[1],1400 nM (active)
same,"activity change, negative = inhibition",[1],24.1%
CN(C)C/C=C/C(=O)Nc1cccc(C(=O)Nc2cccc(Nc3ncc(Cl)c(-c4c[nH]c5ccccc45)n3)c2)c1,Potency,PA-1,2820 nM (active)
same,Potency,Tov112D,1260 nM (active)
same,Potency,[1],1110 nM (active)
same,"activity change, negative = inhibition",[1],0.891%
COc1ccc(F)cc1-c1cc(NC(=O)[C@@H]2CCCNC2)ncc1Cl,Potency,PA-1,355 nM (active)
same,Potency,Tov112D,708 nM (active)
FC(F)(F)c1ccc(Nc2nc(-c3c(C(F)(F)F)nc4ccccn34)cs2)cc1,Potency,PA-1,1260 nM (active)
same,Potency,Tov112D,708 nM (active)
O=C(c1cc2c(cc1F)OC(c1ccc(F)cc1)(c1ccc(Cl)cc1Cl)O2)N1CCOCC1 (centres undefined),Potency,PA-1,inactive
same,Potency,Tov-21-G,inactive
same,Potency,Tov112D,inactive
C=C1C(OC(C)=O)CCC2(C)CC3(OC)OC(=O)C(C)=C3CC12 (centres undefined),Potency,PA-1,inactive
same,Potency,Tov-21-G,inactive
same,Potency,Tov112D,inactive
COc1cc(C(=O)NC2CCN(C)CC2)c(F)cc1Nc1ncc2c(n1)N(C1CCCC1)CC(F)(F)C(=O)N2C,Potency,PA-1,158 nM (active)
same,"activity change, negative = inhibition",[1],-23.9%
CC(=O)O[C@@H]1[C@H](O)[C@@H](O[C@@H]2O[C@@H](C)[C@H](O[C@@H]3OC[C@@H](O)[C@H](O[C@@H]4OC[C@@H](O)[C@H](O)[C@H]4O)[C@H]3O)[C@@H](O[C@@H]3O[C@H](CO)[C@@H](O)[C@H](O)[C@H]3O)[C@H]2O)[C@H](OC(=O)[C@]23CCC(C)(C)C[C@H]2C2=CCC4[C@@]5(C)CC[C@H](O[C@@H]6O[C@H](C(=O)O)[C@@H](O)[C@H](O[C@@H]7OC[C@@H](O)[C@H](O)[C@H]7O)[C@H]6O[C@@H]6O[C@H](CO)[C@H](O)[C@H](O)[C@H]6O)[C@@](C)(C=O)C5CC[C@@]4(C)[C@]2(C)CC3)O[C@@H]1C (some centres undefined),"activity change, negative = cytotoxicity",PA-1,-3.62% [at 6.55 µM]
same,"activity change, negative = cytotoxicity",Tov-21-G,-5.86% [at 6.55 µM]
same,"activity change, negative = cytotoxicity",Tov112D,7.57% [at 6.55 µM]
CN(C)CCCCC(=O)Nc1ccc(NC(=S)NC(=O)c2ccc(C(C)(C)C)cc2)cc1,Potency,PA-1,15800 nM (active)
same,Potency,Tov112D,inactive
CS(=O)(=O)N1CCC(NC(=O)c2[nH]ncc2NC(=O)c2c(Cl)cccc2Cl)CC1,Potency,PA-1,3980 nM (active)
same,Potency,Tov112D,8910 nM (active)
same,Potency,[1],1980 nM (active)
same,"activity change, negative = inhibition",[1],12.3%
C[C@@H]1C[C@@H]2O[C@H]2/C=C\C=C\C(=O)Cc2c(Cl)c(O)cc(O)c2C(=O)O1,Potency,PA-1,10000 nM (active)
same,Potency,Tov112D,inactive
COc1cc2c(cc1OC)-c1[nH]nc(Nc3cccc(F)c3)c1C2,Potency,PA-1,316 nM (active)
same,Potency,Tov-21-G,2240 nM (active)
same,Potency,Tov112D,282 nM (active)
COc1cc(Nc2nc3c(s2)CCCC3c2ccc(F)cc2)ccc1-n1cnc(C)c1 (centres undefined),Potency,PA-1,inactive
same,Potency,Tov-21-G,inactive
same,Potency,Tov112D,inactive
NC1CCC(Nc2cc(-c3cccc(NCc4cccc(F)c4)n3)c(Cl)cn2)CC1 (centres undefined),Potency,PA-1,178 nM (active)
same,Potency,Tov112D,891 nM (active)
Cc1cc(-c2cc(O)ccc2Cl)cc2nnc(Nc3ccc(OCCN4CCCC4)cc3)nc12,Potency,SKOV3,28200 nM (active)
Cc1cccc2c1NC(=O)C2(c1ccc(O)cc1)c1ccc(O)cc1,Potency,SKOV3,inactive
CC[C@@H](N)CNc1ccnc(-c2cc(-c3cnn(C)c3)ccc2O)n1,Potency,PA-1,7940 nM (active)
same,Potency,Tov-21-G,8910 nM (active)
same,Potency,Tov112D,10000 nM (active)
CCCNc1ccc2ncc(-c3ccc4[nH]ncc4c3)n2n1,Potency,PA-1,2820 nM (active)
same,Potency,Tov-21-G,3160 nM (active)
same,Potency,Tov112D,3550 nM (active)
CC(=O)SCC(=O)c1ccc(NS(=O)(=O)c2ccc(OCCCN(C)C)cc2)nc1,Potency,PA-1,2820 nM (active)
same,Potency,Tov-21-G,11200 nM (active)
